Measurements published in PubChem BioAssay AID2568 (National Center for Advancing Translational Sciences (NCATS), 2010).
Results filed as inconclusive are left out. Active and inactive are the calls of the source. Calls follow the shape of the full dose curve.

Target: Neuropeptide S receptor (Homo sapiens) (UniProt Q6W5P4)
Experiment: Confirmation Concentration-Response Assay for Antagonists of the Neuropeptide S Receptor: cAMP Signal Transduction, SAR for Probe
Conditions: CHO-NPSR cells, cAMP TR-FRET, antagonist mode; series mostly up to 47.8 µM; activity change, negative = inhibition: at the top concentration
From the text: NIH Chemical Genomics Center [NCGC] NIH Molecular Libraries Probe Production centers Network [MLPCN] MLPCN Grant: X01-DA026210-01 Assay Submitter (PI): Heilig, Markus Alexander NCGC Assay Overview: Neuropeptide S receptor (NPSR), previously known as GPR154, is a recently de-orphanized G protein coupled receptor. Its endogenous ligand is the 20 amino acids peptide Neuropeptide S (NPS). […] NPS and its receptor are found in various tissues. Specifically they are highly expressed in brain areas that have been implicated in modulation of arousal, stress and anxiety. Central administration of NPS in mice produces an unusual profile of activity by inducing wakefulness and arousal, while at the same time suppressing anxiety. Therefore, NPSR may represent a novel drug target for the treatment of sleep and anxiety disorders. To identify NPSR antagonists, we developed a cell-based cAMP assay. NPS can stimulate the production of cAMP in Chinese hamster ovary cells stably expressing NPS receptor. This change in intracellular cAMP level can be detected by a homogeneous LANCE cAMP assay based on the TR-FRET (time resolved fluorescence resonance energy transfer) between a europium-labeled cAMP tracer complex and a cAMP-specific antibody labeled with Alexa Fluor 647. The europium-labeled cAMP tracer complex is formed by the tight interaction between Biotin-cAMP (b-cAMP) and streptavidin labeled with Europium-W8044 chelate (Eu-SA). Light pulse at 320 nm excites the europium of the cAMP tracer and the energy emitted is transferred to the Alexa molecule bound to the cAMP antibody, generating a TR-FRET signal at 665 nm. Residual energy from the europium will produce a light at 620 nm. The native unlabeled cAMP from cell lysates competes with the europium-cAMP tracer for antibody binding and reversely reduces the emission signal of Alexa by interrupting FRET between the two labeled molecules. Both emission signals from the FRET donor (620 nm) and the acceptor (665 nm) can be detected by a plate reader in the TRF mode. Expression of result in fluorescence ratio (665 nm/620 nm) helps to normalize differences due to cell density and reagent dispensing. This assay was successfully optimized to a 1536-well plate format. Select compounds from the primary screen (AID 1461) were chosen for confirmation based on potency, efficacy, SAR, and activity across other assays in PubChem and at NCGC. Other compounds are analogs of active compounds from the primary screen.
NCGC Assay Protocol Summary: A Chinese hamster ovary (CHO) cell line stably expressing the NPS receptor (CHO-NPSR) was obtained from Dr. Heilig lab at NIAAA and maintained in F-12 Kaighn's media (Invitrogen, Carlsbad, CA, 21127) supplemented with 10 % FBS, 100 units/ml penicillin, 100 ug/ml streptomycin and 250 ug/ml geneticin at 37C, 5% CO2 in a humidified atmosphere. Before the assay, aliquots of cells were frozen and stored at -135C. The assay was performed in 1536-well format. Data are reported for both the ratio of the two emission wavelengths, and also for the component 'donor' channel, Em2=620. […] IC50 values were determined from concentration-response data modeled with the standard Hill equation. NPS 1536-well assay protocol: (1) Fresh or frozen CHO-NPSR cells were suspended in F-12 Kaighn's media supplemented with 10 % FBS, 100 units/ml penicillin and 100 ug/ml streptomycin. Cells were plated at 4 ul/well (1200 cells) to white, tissue culture treated 1536-well plates, and then cultured at 37C, 5 % CO2 for 16 to 30 hours. (2) Add 23 nl/well of compound in DMSO solution. The final titration for each compound was between 0.6 nM and 46 uM. (3) Add 1 ul of stimulation reagent (1X HBSS buffer, 5 mM HEPES, 0.1% BSA, 500 uM RO-201724 (Sigma-Aldrich, B8279), 1.5% Alexa 647-labeled anti-cAMP antibody (from Perkin Elmer), 100 nM NPS) (4) Incubation at 37C, 5 % CO2 for 60 min. (5) Add 1 ul/well detection reagent. […]

Chain of Neuropeptide S receptor (Homo sapiens) (Q6W5P4 whole entry, looked up): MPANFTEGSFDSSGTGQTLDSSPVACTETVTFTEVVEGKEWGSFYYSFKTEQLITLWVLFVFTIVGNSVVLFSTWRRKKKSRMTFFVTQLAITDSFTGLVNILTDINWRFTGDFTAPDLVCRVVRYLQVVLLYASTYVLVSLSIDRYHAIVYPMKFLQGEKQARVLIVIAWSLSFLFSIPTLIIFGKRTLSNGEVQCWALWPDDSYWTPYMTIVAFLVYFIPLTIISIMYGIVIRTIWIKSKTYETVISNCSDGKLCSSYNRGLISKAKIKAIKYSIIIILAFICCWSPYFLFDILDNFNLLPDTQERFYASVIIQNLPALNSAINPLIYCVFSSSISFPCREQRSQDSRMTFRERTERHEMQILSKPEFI

Potency, active:
COc1cccc(C2c3c(ncn(-c4ccncc4)c3=N)Oc3ccc4ccccc4c32)c1 (stereo not given) 19.4 µM, COc1ccc(C2c3ccccc3Oc3ncn(CCN4CCOCC4)c(=N)c32)cc1OC (stereo not given) 6.14 µM, COc1cccc(C2c3c(ncn(-c4ccc(C)cc4)c3=N)Oc3ccc4ccccc4c32)c1 (stereo not given) 12.2 µM, COc1ccc(C2c3c(ncn(Cc4ccccc4)c3=N)Oc3ccc4ccccc4c32)cc1OC (stereo not given) 19.4 µM, COc1cccc(C2c3c(ncn(-c4cccc(C#N)c4)c3=N)Oc3ccc4ccccc4c32)c1 (stereo not given) 19.4 µM, COc1cccc(C2c3c(ncn(-c4ccc(F)cc4)c3=N)Oc3ccc4ccccc4c32)c1 (stereo not given) 15.4 µM, COc1cccc(C2c3c(ncn(-c4ccccc4OC)c3=N)Oc3ccc4ccccc4c32)c1 (stereo not given) 6.14 µM, Cc1c(P(=S)(c2ccccc2)c2ccccc2)[n+]2ccccc2n1CC(=O)c1ccccc1 4.45 µM, Cc1c(P(=S)(c2ccccc2)c2ccccc2)c2ccccc2n1C(=O)NCc1ccccc1 31.5 µM, COc1ccc(C2c3c(n(Cc4ccccc4)cnc3=N)Oc3ccc4ccccc4c32)cc1OC (stereo not given) 48.7 µM, COc1cccc(C2c3c(ncn(-c4cccc(F)c4)c3=N)Oc3ccc4ccccc4c32)c1 (stereo not given) 3.87 µM, O=C1OC(c2ccccc2)(c2ccccc2)N2CCN(C(=O)NCc3ccc(F)cc3)CC12 (stereo not given) 1.94 µM, COc1ccc(C2c3c(n(CCCc4ccccc4)cnc3=N)Oc3ccc4ccccc4c32)cc1OC (stereo not given) 24.4 µM, COc1cccc(C2c3c(ncn(-c4cccnc4)c3=N)Oc3ccc4ccccc4c32)c1 (stereo not given) 12.2 µM, COc1ccc2c(c1)Oc1ncn(CCN3CCOCC3)c(=N)c1C2c1ccc(OC)c(OC)c1 (stereo not given) 19.4 µM, Cc1c(P(=S)(c2ccccc2)c2ccccc2)c2ccccc2n1C(=O)NCc1ccc(F)cc1 31.5 µM, COc1ccc(C2c3c(ncn(CCCc4ccccc4)c3=N)Oc3ccc4ccccc4c32)cc1OC (stereo not given) 24.4 µM, COc1cccc(C2c3c(ncn(-c4ccccc4Br)c3=N)Oc3ccc4ccccc4c32)c1 (stereo not given) 12.2 µM, COc1cccc(C2c3c(ncn(-c4ccccn4)c3=N)Oc3ccc4ccccc4c32)c1 (stereo not given) 30.7 µM, COc1cccc(C2c3c(ncn(-c4ccc5c(c4)OCO5)c3=N)Oc3ccc4ccccc4c32)c1 (stereo not given) 6.14 µM, CCOC(=O)c1ccc(-n2cnc3c(c2=N)C(c2cccc(OC)c2)c2c(ccc4ccccc24)O3)cc1 (stereo not given) 15.4 µM, COc1cccc(C2c3c(ncn(-c4cccc(OC)c4)c3=N)Oc3ccc4ccccc4c32)c1 (stereo not given) 9.72 µM, CCC(C)(CCN1CCOCC1)N(Cc1cc2ccccc2n(C)c1=O)C(=O)C1CCCCC1 (stereo not given) 0.308 µM, COc1cccc(C2c3c(ncn(Cc4cccs4)c3=N)Oc3ccc4ccccc4c32)c1 (stereo not given) 19.4 µM, COc1cccc(C2c3c(ncn(-c4ccccc4C)c3=N)Oc3ccc4ccccc4c32)c1 (stereo not given) 9.72 µM, COc1cccc(C2c3c(ncn(-c4ccc(Br)cc4)c3=N)Oc3ccc4ccccc4c32)c1 (stereo not given) 15.4 µM, COc1cccc(C2c3c(ncn(-c4cccc(Br)c4)c3=N)Oc3ccc4ccccc4c32)c1 (stereo not given) 19.4 µM, COc1ccc(-n2cnc3c(c2=N)C(c2cccc(OC)c2)c2c(ccc4ccccc24)O3)cc1 (stereo not given) 9.72 µM

Activity change, negative = inhibition, inactive:
O=P(c1ccccc1)(c1ccccc1)c1cnc2ccccn12 -17.1%, COc1ccc(C2c3c(nc(CCCc4ccccc4)[nH]c3=O)Oc3ccc4ccccc4c32)cc1OC (stereo not given) -18.2%, c1ccc(P(c2ccccc2)c2cnc3ccccn23)cc1 -26.4%, Cc1c(P(=S)(c2ccccc2)c2ccccc2)c2ccccc2n1CCc1ccccc1 -9.1%, Cc1c(P(=S)(c2ccccc2)c2ccccc2)c2ccccc2n1CCCc1ccccc1 -6.79%, Cc1c(P(=S)(c2ccccc2)c2ccccc2)c2ccccc2n1Cc1ccccc1 -21.2%, OC(c1ccccc1)(c1ccccc1)c1cnc2ccccn12 -18.7%, COc1cccc(C2c3c(ncn(-c4ccc(-c5ccccc5)cc4)c3=N)Oc3ccc4ccccc4c32)c1 (stereo not given) -18.1%, Cc1c(C(O)(c2ccccc2)c2ccccc2)[n+]2ccccc2n1C -2.91%, Cc1nc2ccccn2c1P(=O)(c1ccccc1)c1ccccc1 -20.8%, Cc1c(P(=O)(c2ccccc2)c2ccccc2)c2ccccc2n1C -18.1%, O=C(NCc1ccccc1)n1cc(P(=S)(c2ccccc2)c2ccccc2)c2ccccc21 -17.7%
